Compounds with a hit are over-represented: about 0.85% of the library has one in this group of screens.
BLM helicase inh – qHTS Assay for Inhibitors of Bloom's syndrome helicase (BLM) | recombinant BLM DNA unwinding, fluorescence dequenching | Potency, µM (top dose mostly 56.1 µM), for inactives: at the highest dose activity change, negative = inhibition, actives largely listed as inhibitors | 350,000 tested, 0.2% active | AID 2528, 2010;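 note: plate controls were vehicle for no effect and no enzyme for full effect; nearly all actives have a fitted effect of over 35% in size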
TDP1 block – qHTS Assay for Inhibitors of Tyrosyl-DNA Phosphodiesterase (TDP1); Tyrosyl-DNA phosphodiesterase 1 (Homo sapiens), Q9NUW8; recombinant TDP1, AlphaScreen DNA substrate cleavage; Potency, µM (titrated, usually from 130 µM), for the others: top-dose activity change, negative = inhibition, usual class: inhibitors; 350,000 tested, 0.28% active; note: nearly all actives have a fitted effect of over 40% in size
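Signal: AlphaScreen proximity between streptavidin donor and anti-FITC acceptor beads on intact substrate. Reaction: Tdp1 1 nM, substrate 15 nM final, 5 min RT after 15 min compound preincubation.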
Tb PGK inh – qHTS Assay to Find Inhibitors of Phosphoglycerate Kinase | 380,000 tested, 0.043% active | Potency, µM (top dose mostly 57.5 µM), for inactives: at the highest dose activity change, negative = inhibition, actives largely listed as inhibitors | AID 602233, 2012 | Phosphoglycerate kinase, glycosomal (Trypanosoma brucei brucei), P07378 | PGK/GAPDH coupled, Kinase-Glo luminescence, 60 min; note: nearly all actives have a fitted effect of over 60% in size
Target sequence (P07378 whole entry, looked up): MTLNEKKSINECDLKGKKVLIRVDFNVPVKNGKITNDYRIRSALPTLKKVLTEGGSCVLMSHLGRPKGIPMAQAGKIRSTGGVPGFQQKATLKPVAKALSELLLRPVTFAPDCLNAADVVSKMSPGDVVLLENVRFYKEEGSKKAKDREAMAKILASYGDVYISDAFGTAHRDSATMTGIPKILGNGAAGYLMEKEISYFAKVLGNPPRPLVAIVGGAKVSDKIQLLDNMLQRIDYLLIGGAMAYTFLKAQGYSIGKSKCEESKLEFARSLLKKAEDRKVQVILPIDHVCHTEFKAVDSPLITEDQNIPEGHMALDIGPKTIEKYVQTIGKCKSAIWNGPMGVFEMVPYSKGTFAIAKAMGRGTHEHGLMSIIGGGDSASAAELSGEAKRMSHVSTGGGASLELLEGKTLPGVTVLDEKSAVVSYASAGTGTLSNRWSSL
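Luminescent ATP detection (Kinase-Glo Plus) follows a 60-minute room-temperature incubation, with wells lacking PGK as controls. Buffer: 100 mM TEA (pH 7.6), 5 mM MgCl2, 0.01% Tween-20. Coupling enzyme GAPDH (100 nM final) supplies unstable 1,3-BPG in-well.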
APE1 inh-1 – qHTS Assay for Inhibitors of the Human Apurinic/apyrimidinic Endonuclease 1 (APE1). 350,000 tested, 0.35% active. DNA repair nuclease/redox regulator APEX1 (Homo sapiens), P27695. recombinant APE1, TAMRA/BHQ-2 abasic DNA cleavage fluorescence. Potency, µM (top dose mostly 65.8 µM), for the others: at the top dose activity change, negative = inhibition, usual class: inhibitors;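 note: plate controls were vehicle for no effect and reference inhibitor for full effect; nearly all actives have a fitted effect of over 55% in size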
Target sequence (P27695 whole entry, looked up): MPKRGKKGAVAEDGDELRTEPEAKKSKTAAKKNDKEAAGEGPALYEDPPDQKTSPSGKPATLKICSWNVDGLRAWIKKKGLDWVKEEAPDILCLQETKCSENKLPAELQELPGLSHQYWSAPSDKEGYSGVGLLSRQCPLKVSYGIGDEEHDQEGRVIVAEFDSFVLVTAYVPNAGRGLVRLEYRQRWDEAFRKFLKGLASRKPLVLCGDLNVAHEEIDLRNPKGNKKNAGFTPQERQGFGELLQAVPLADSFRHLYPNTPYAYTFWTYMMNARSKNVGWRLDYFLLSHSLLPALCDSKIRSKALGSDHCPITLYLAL
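Quantitative HTS: incision of a TAMRA/BHQ-2 double-stranded substrate bearing a tetrahydrofuran abasic site by 0.75 nM APE1 raises fluorescence. Substrate 50 nM final, added after 15 min compound preincubation at room temperature; progress as third-minus-first kinetic read difference.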
RECQ1 inh-1 – qHTS Assay for Inhibitors of RecQ-Like Dna Helicase 1 (RECQ1); ATP-dependent DNA helicase Q1 (Homo sapiens), P46063; RECQ1 DNA unwinding, red fluorescence kinetic read; Potency, µM (highest dose often 57.3 µM), for inactives: at the highest dose activity, negative = inhibition, hits mostly inhibitors; 240,000 tested, 0.54% active;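 note: plate controls were vehicle for no effect and no enzyme for full effect; nearly all actives have a fitted effect of over 30% in size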
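RECQ1T1 50 nM; forked duplex (20 bp + 30-nt ss tails) 200 nM, ATP 2 mM final; pH 8.0, 2 mM MgCl2, 2.5 ug/ml poly(dI-dC); 15 min compound preincubation; discontinuous kinetic read over 2 h at RT.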
GLS inhibitor – qHTS for Inhibitors of Glutaminase (GLS) | GLS enzymatic activity, qHTS titration | Potency, µM (doses to about 45.5 µM), without a hit: at the highest dose activity change, negative = inhibition, actives largely listed as inhibitors | 410,000 tested, 0.21% active
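Coupled fluorescence readout: glutamate oxidase/HRP/Amplex Red detect glutamate formed by hKGA from L-glutamine (1 mM solution added). Buffer 45 mM KH2PO4 pH 8.2, 0.02% Tween-20; reads at t0 and 30 min RT.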
APE1 dye cs – Counterscreen for APE1 Inhibitors: Fluorescent Dye Displacement Assay; 480 tested, 7% active; Potency, µM (doses to about 28.5 µM), without a hit: at the top dose activity change, negative = inhibition, most hits filed as inhibitors; DNA fluorescent dye displacement counterscreen, fluorescence; shares compounds with APE1 inh-1;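 note: loss of thiazole orange fluorescence as the dye is displaced from duplex DNA; 0% = ThO with dsDNA and no compound and -100% = ThO without dsDNA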
Endo IV inh – Counterscreen for APE1 Inhibitors: qHTS Assay for Inhibitors of Endonuclease IV. AID 2565, 2010. Potency, µM (doses to about 27.1 µM), for the others: at the top dose activity change, negative = inhibition, hits mostly inhibitors. shares compounds with APE1 inh-1. 560 tested, 4% active. E. coli Endo IV, fluorogenic AP-site DNA cleavage;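 note: plate controls were uninhibited enzyme wells for no effect and no enzyme buffer wells for full effect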
APE1 inh-2 – Confirmation qHTS Assay for Inhibitors of the Human Apurinic/apyrimidinic Endonuclease 1 (APE1); shares compounds with APE1 inh-1; 750 tested, 44% active; purified APE1, fluorogenic abasic-site DNA cleavage; Potency, µM (series often up to 57.1 µM), for inactives: at the highest dose activity change, negative = inhibition, hits mostly inhibitors; note: nearly all actives have a fitted effect of over 30% in size
APE1 FP inh – qHTS FP-Based Assay for Inhibitors of the Human Apurinic/apyrimidinic Endonuclease 1 (APE1) | 480 tested, 7% active | Potency, µM (titrated, usually from 28.5 µM), for inactives: at the top dose activity, negative = inhibition, most hits filed as inhibitors | AID 2573, 2010 | shares compounds with APE1 inh-1 | APE1 binding to TAMRA-labelled double-stranded DNA, fluorescence polarization displacement
RECQ1 inh conf – Confirmation qHTS Assay for Inhibitors of RecQ-Like Dna Helicase 1 (RECQ1). shares compounds with RECQ1 inh-1. RECQ1 helicase DNA unwinding, fluorescence. Potency, µM (doses to about 229 µM), without a hit: at the top dose activity change, negative = inhibition, actives largely listed as inhibitors. 610 tested, 28% active; note: nearly all actives have a fitted effect of over 45% in size
RECQ1 ADP FP – Counterscreen for RECQ1 Inhibitors: ADP Fluorescence Polarization Displacement Assay. ADP fluorescence polarization displacement counterscreen. AID 2711, 2010. shares compounds with RECQ1 inh-1. 530 tested, 27% active. Potency, µM (titrated, usually from 228 µM), for inactives: at the highest dose activity change, negative = inhibition, usual class: inhibitors; note: nearly all actives have a fitted effect of over 45% in size
RECQ1 inh-2 – Confirmation qHTS Assay for Inhibitors of RecQ-Like Dna Helicase 1 (RECQ1) - Round 2 Cherry Picks; AID 504841, 2011; Potency, µM (highest dose often 119 µM), without a hit: at the highest dose activity, negative = inhibition, usual class: inhibitors; shares compounds with RECQ1 inh-1; 1,100 tested, 15% active; recombinant RECQ1 DNA unwinding, red fluorescence; note: nearly all actives have a fitted effect of over 50% in size
Active calls of the source: *; i = inactive; ? = inconclusive; · = no result given; [ ] = remark or other dose. Calls come from the whole dose curve; as a rule, active = well fitted curve in the direction sought with a large enough effect; inconclusive = small, poorly fitted or top-dose-only effect, or another doubt; inactive = no such curve, though single readings can be large; an effect the other way counts as inactive or inconclusive. Unless noted, % is set by controls: 0 for no effect and ±100 for the full control effect; potency is the fitted concentration of half-maximal effect.

SMILES	BLM helicase inh	TDP1 block	Tb PGK inh	APE1 inh-1	RECQ1 inh-1	GLS inhibitor	APE1 dye cs	Endo IV inh	APE1 inh-2	APE1 FP inh	RECQ1 inh conf	RECQ1 ADP FP	RECQ1 inh-2
O=C(CCCN1C(=O)/C(=C/c2ccco2)SC1=S)Nc1ccccc1C(=O)O	9.3%	·	-28.3%	20µM*	8.91µM*	?	-9.9%	119.3%	12.6µM*	-30.2%	28.2µM*	50.1µM*	·
COCCN1C(=O)C(=O)/C(=C(/O)c2ccc(S(=O)(=O)N3CCOCC3)cc2)C1c1cccc(O)c1 (configuration not stated)	7.7%	·	-5.4%	-8.4%	-2.8%	3.0%	·	·	·	·	0.0%	4.2%	·
CCOc1ccc(C(=O)Nc2nnc(SCc3cc(=O)c4cc(C)ccc4[nH]3)s2)cc1	-3.6%	0.0%	-1.0%	·	·	-2.7%	·	·	·	·	·	·	·
COc1cc(N(C)C)cc(CN(C)CCc2ccc([N+](=O)[O-])cc2)c1O	14.1µM*	2.24µM*	·	3.16µM*	10µM*	·	-0.1%[57.1 µM]	2.8%[57.1 µM]	?	-8.6%[57.1 µM]	100µM*	?	50.1µM*
O=C(O)C[C@@H]1C(=O)O[C@@H]2C(COC(=O)c3cc(O)c(O)c(O)c3)O[C@@H](OC(=O)c3cc(O)c(O)c(O)c3)[C@@H](OC(=O)c3cc(O)c(O)c4c3[C@H]1[C@H](O)C(=O)O4)[C@H]2OC(=O)c1cc(O)c(O)c(O)c1 (some centres not stated)	0.1µM*	·	·	0.0089µM*	0.112µM*	·	?	?	0.0022µM*	?	0.447µM*	31.6µM*	·
Cn1c(SCC(=O)Nc2ccc3nc(SCC(=O)N4CCCC4)sc3c2)nnc1-c1ccc(N)cc1	-28.6%	35.5µM*	-17.0%	10µM*	0.631µM*	0.9%	·	·	?	·	7.08µM*	?	?
CC(C)(CCCCCCCCCCC(C)(C)CC(=O)O)CC(=O)O	-6.0%	17.4%	·	-3.1%	-1.6%	·	·	·	·	·	·	·	·
CC1CCN(CCCn2c(=S)[nH]c3c(sc4ccc([N+](=O)[O-])cc43)c2=O)CC1	-1.4%	0.0%	-8.9%	16.9%	?	98.0%	·	·	·	·	·	·	?
O=[N+]([O-])c1ccc(/C=C/C2=NN(c3ccccc3)C(c3ccco3)C2)o1 (configuration not stated)	-22.2%	-4.2%	-23.4%	?	?	16.8%	21.3%	?	14.1µM*	-85.9%	·	·	7.94µM*
COc1ccc2c(c1)c(=O)oc1cc(OCC(=O)N3CCc4ccccc4C3)ccc12	-19.1%	12.6µM*	?	10µM*	14.1µM*	-22.3%	-3.1%	?	3.98µM*	-28.7%	-7.1%[114 µM]	0.3%[91.9 µM]	?
Cc1ccc(/C=c2\sc3nc(-c4ccccc4Br)nn3c2=O)o1	-20.6%	·	-10.8%	12.6µM*	?	-1.2%	?	8.0%	-26.4%[24.4 µM]	13.7%	·	·	32.4%
Cc1cccc(NC(=O)CSc2nnc(-c3ccco3)c(-c3ccco3)n2)c1C	17.8µM*	?	-18.8%	?	17.8µM*	45.0%	?	29.5%	?	0.9%	·	·	-13.0%
OCC1=C[C@@H](O)[C@@H]2C=CO[C@@H](OC3O[C@H](CO)[C@@H](O)[C@H](O)[C@H]3O)[C@H]12 (some centres not stated)	-8.2%	4.3%	·	0.2%	-14.5%	·	·	·	·	·	·	·	·
O=C(Nc1cccc(S(=O)(=O)N2CCOCC2)c1)[C@@H]1CCCN1S(=O)(=O)c1ccc(Cl)cc1	-8.1%	-5.9%	i	-0.5%	-1.5%	0.1%	·	·	·	·	-8.7%	24.6%	·
COc1ccc(C(=O)Nc2ccc(NC(=O)c3ccco3)cc2)cc1	-4.7%	-5.8%	0.3%	-8.1%	·	-1.0%	·	·	·	·	·	·	·
CC(C)(C)n1ncc2c(=O)n(Cc3cc(Cl)ccc3Cl)cnc21	·	·	·	-3.1%	·	·	·	·	·	·	·	·	·
CC(C)CNC1=CC(=O)CC(c2ccco2)C1 (configuration not stated)	-22.6%	·	-8.8%	6.31µM*	11.2µM*	-22.2%	0.8%	10.5%	-11.0%[24.4 µM]	-17.4%	?	?	?
